For this assay, the target named is AMP-activated protein kinase, AMPK (Homo sapiens) (UniProt P54646+O43741+P54619+Q9UGJ0+Q9Y478+Q13131+Q9UGI9). The assay can be described thus: AMP-dependent Kinase enzyme assay. An in vitro enzyme assay that detects ADP turnover that is directly proportional to AMPK activity. This uses naive AMPK that is activated during the assay with MK-8722. Type of assay: functional. The arrangement: scale not given: direction of the effect not stated beside the values. The note with it: 30 µM.
Take `COC(=O)c1ccoc1CN(C1CC1)C1CCS(=O)(=O)C1` (stereo not given): the Percent Effect was 7.17%. As for `CCc1nn(C)c(Cl)c1CN1CCCC2(CC1)CN(C)C(=O)O2` (stereo not given), the Percent Effect was -9.39%. With `COc1c(C)cnc(CN2CCn3c(C)nnc3C2)c1C` the figure was 8.91%; with `CC(C)[C@@H]1CN(C(=O)CN(C)Cc2ccc(F)cc2)C[C@H]1C(=O)O`, 0.85%; with `O=C(NCC(O)c1cccc(F)c1)C1CCN(C2CCCCC2)CC1` (stereo not given), -10%.

Regarding `Cc1noc(CN(C)c2ccccc2)n1`, the Percent Effect amounted to 5.44%. For `Cn1ccnc1-c1cn(CCc2nnc(N)s2)nn1`, the Percent Effect is -14.9%. Turning to `CN1CCCC1c1ccnc2nccn12` (stereo not given), the Percent Effect stood at 6.44%. For `CC(C)[C@]1(O)CN(C(=O)C2(Cn3cccn3)CC2)C[C@H]1C`, the Percent Effect was -3.27%. As for `O=C(CCn1cnnn1)N1CCCC(CO)(CCCc2ccccc2)C1` (stereo not given), the Percent Effect turned out to be 0.115%. Take `CCc1ncc2c(n1)CN(c1nnc(C)c(C)c1C#N)CC2`: the Percent Effect is -14.7%.

In the case of `COC(=O)CSCc1nc(-c2ccc(Cl)cc2)no1`, the Percent Effect is -4.75%.

In the case of `Cc1cc(NC(=O)C(C)NCCn2cccn2)no1` (stereo not given), the Percent Effect is -0.416%. With `CCOc1ccccc1C(C(=O)O)N(C)Cc1cc(C)[nH]n1` (stereo not given), the Percent Effect is 5.49%. Regarding `CCc1c(C)nn2c(O)cc(C3CCN(C(=O)c4ccn(C)n4)C3)nc12` (stereo not given), the Percent Effect was -4.46%.

Take `CSCC(C)(O)CNS(=O)(=O)c1ccc(Br)cc1` (stereo not given): the Percent Effect is -4.9%. With `CCN(C)S(=O)(=O)N1CCC(C(O)c2ccc(F)cc2)CC1` (stereo not given) the figure was -1.14%; with `O=C(CCC1CCCO1)NCCN1CCCCC1` (stereo not given), -1.67%; with `Cc1ccc(C(=O)NC2CCN(C(C)C)C2)c(=O)[nH]1` (stereo not given), -2.69%. On to `COCC(NC(=O)c1cn2ccsc2n1)c1ccnn1C` (stereo not given), for which the Percent Effect was -19.1%. For `CC(C)(C)NC(=O)CN1CCNCC1`, the Percent Effect was determined as 1.56%.

For `CCN(CC(=O)N(C)C)C(=O)c1ccc(-c2nc(C)cs2)cc1`, the Percent Effect is 8.68%. With `Cc1nc(CNC(=O)c2cc(COc3cccc(F)c3)[nH]n2)n[nH]1` the figure was 0.77%.

Consider `Cc1cc(=O)n2nc(Oc3cccc(I)c3)sc2n1`, for which the Percent Effect was -1.18%. Consider `O=C(CNc1ccc(OC2CCOC2)cc1)NCc1cccs1` (stereo not given), for which the Percent Effect stood at 9.41%. In the case of `CCC(C(=O)N(Cc1ccccn1)C1CCCCC1)n1cccn1` (stereo not given), the Percent Effect was found to be 1.8%. For `CCC(NC(=O)c1cnc(N(C)C)nc1C)c1ccc(S(C)(=O)=O)cc1` (stereo not given), the Percent Effect is -4.95%.

Consider `CC(C)(C)C(=O)N1CCCC1c1cc(CO)[nH]n1` (stereo not given), for which the Percent Effect was 14.4%.

With `Cc1cc(=O)n2nc(Oc3ccc(F)c(F)c3)sc2n1`, the Percent Effect is -9.97%. Consider `CCOCCC(=O)N(CCC#N)c1ccc(C)c(C)c1`, for which the Percent Effect is -0.0952%. With `Cc1cc(C2CCCN(Cc3noc(Cc4ccccc4)n3)C2)n[nH]1` (stereo not given) the figure was 35%; with `COc1ccc(C)cc1CN(C)CC(N)=O`, -2.2%. Regarding `CCn1c(C2CCCN2Cc2noc(C(C)(C)C)n2)nc2ccccc21` (stereo not given), the Percent Effect was 13.4%. Take `Cc1ccc(CN(C(=O)NC2CCS(=O)(=O)C2)C2CC2)o1` (stereo not given): the Percent Effect turned out to be 1.3%. Consider `CN(C)CCN(C)C(=O)c1cn(CC2CCCCC2)nn1`, for which the Percent Effect is 10.7%. On to `CCc1ccc(NC(=O)CCN2CC(n3nc(C)cc3C)C2)cc1`, for which the Percent Effect was -4.58%. With `O=C(Nc1ccc(I)cc1C(=O)NCCN1CCOCC1)c1ccco1`, the Percent Effect was determined as 12.6%. With `COC1CCN(c2ccc(F)cc2CN(C)S(C)(=O)=O)CC1` the figure was 6.29%; with `CCOc1cccc(CN(Cc2cnn(C)c2)CC(C)C)c1O`, -9.84%; with `Cc1nnc(-c2cccc(C#N)c2)n1C1CCCN(C(C)C)C1=O` (stereo not given), 4.62%.

These data come from ChEMBL document CHEMBL3988442, “University of Dundee, Small-Polar-MMV Screening Library” (2021).
